Compound activity: PubChem BioAssay, Buhrlage Lab, Dana-Farber Cancer Institute and Novartis Institutes for BioMedical Research (Cambridge, Mass)
USP8 block: inhibitors of human USP8 deubiquitinase. actives 4.2% (n = 47,000). purified USP8, Ub-rhodamine cleavage fluorescence, 30 min. Ubiquitin carboxyl-terminal hydrolase 8 (Homo sapiens), P40818. inhibition, % at 20 µM
Target sequence (P40818 whole entry, looked up): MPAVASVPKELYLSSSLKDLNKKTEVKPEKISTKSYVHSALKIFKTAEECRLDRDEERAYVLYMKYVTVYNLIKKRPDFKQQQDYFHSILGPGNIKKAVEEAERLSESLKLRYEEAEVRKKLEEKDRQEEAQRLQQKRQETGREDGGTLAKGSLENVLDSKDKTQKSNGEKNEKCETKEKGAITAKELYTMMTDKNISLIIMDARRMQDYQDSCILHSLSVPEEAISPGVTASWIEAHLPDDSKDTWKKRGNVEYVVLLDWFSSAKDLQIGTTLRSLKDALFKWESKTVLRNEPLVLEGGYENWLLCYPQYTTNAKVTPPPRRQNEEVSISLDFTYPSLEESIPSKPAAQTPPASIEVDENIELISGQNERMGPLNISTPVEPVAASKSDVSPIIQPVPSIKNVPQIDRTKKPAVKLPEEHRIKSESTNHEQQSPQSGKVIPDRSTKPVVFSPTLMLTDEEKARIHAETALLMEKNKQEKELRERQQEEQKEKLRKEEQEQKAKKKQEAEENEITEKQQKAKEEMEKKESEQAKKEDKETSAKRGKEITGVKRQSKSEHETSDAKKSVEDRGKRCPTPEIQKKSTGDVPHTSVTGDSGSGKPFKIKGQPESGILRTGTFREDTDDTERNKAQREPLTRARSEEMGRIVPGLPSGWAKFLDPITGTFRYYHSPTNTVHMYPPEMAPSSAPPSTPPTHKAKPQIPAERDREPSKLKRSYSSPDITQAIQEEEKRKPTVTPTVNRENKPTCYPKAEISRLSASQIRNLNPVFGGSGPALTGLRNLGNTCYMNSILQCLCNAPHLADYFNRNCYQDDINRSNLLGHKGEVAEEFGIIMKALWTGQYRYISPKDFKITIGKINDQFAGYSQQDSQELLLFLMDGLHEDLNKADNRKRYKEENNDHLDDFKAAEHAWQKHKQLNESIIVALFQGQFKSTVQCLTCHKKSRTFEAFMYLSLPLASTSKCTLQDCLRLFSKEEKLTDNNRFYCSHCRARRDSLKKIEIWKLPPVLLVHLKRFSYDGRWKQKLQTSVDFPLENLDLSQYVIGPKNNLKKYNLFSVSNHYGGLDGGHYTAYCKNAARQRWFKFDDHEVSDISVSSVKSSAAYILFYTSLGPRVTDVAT
USP30 inh: inhibitors of human USP30 deubiquitinase. Ubiquitin carboxyl-terminal hydrolase 30 (Homo sapiens), Q70CQ3. purified USP30, Ub-rhodamine cleavage fluorescence. inhibition, % at 25 µM. actives 5.3% (n = 47,000). AID 1645860, 2021
USP10 block: inhibitors of human USP10 deubiquitinase. purified USP10, Ub-rhodamine fluorescence, 60 min. AID 1645856, 2021. Ubiquitin carboxyl-terminal hydrolase 10 (Homo sapiens), Q14694. inhibition, % at 20 µM. actives 1.1% (n = 47,000)
USP17 inh: inhibitors of human USP17 deubiquitinase. Ubiquitin carboxyl-terminal hydrolase 17-like protein 5 (Homo sapiens), A8MUK1. purified USP17, Ub-rhodamine cleavage fluorescence, 3 h. inhibition, % at 50 µM. actives 6.5% (n = 47,000). AID 1645855, 2021
USP28 block: inhibitors of human USP28 deubiquitinase; purified USP28, Ub-rhodamine cleavage fluorescence, 30 min; actives 3% (n = 47,000); inhibition, % at 25 µM; Ubiquitin carboxyl-terminal hydrolase 28 (Homo sapiens), Q96RU2
Hits are given with their value. This is a sample that favours compounds with a hit; in the whole collection about 14% have one here. No stated cut-off is given here; in the data, active means inhibition above about 30%; inactive means the rest.

For Cc1c(S(=O)(=O)N2CCCC2)cc(C(=O)NC2CCCCCC2)n1C the results were USP8 block inactive, USP30 inh inactive, USP10 block inactive, USP17 inh inactive and USP28 block inactive.
CCCc1nnc(NC(=O)c2cc(-c3ccccc3O)n[nH]2)s1 was read as USP8 block inactive, USP30 inh inactive, USP10 block 54, USP17 inh inactive and USP28 block inactive.
COc1ccc(NC(=O)CSc2nnc(-c3cc4ccccc4n3C)o2)cc1 was read as USP8 block inactive, USP30 inh inactive, USP10 block inactive, USP17 inh inactive and USP28 block inactive.
Screening Cc1ccc2nc(N3CCCC(C(=O)NCCCc4ccccc4)C3)[nH]c2c1 (centres undefined) returned USP8 block inactive, USP30 inh inactive, USP10 block inactive, USP17 inh inactive and USP28 block inactive.
For COCCCNc1nc(Nc2ccc(OC)c(Cl)c2)c2cnn(C)c2n1 the results were USP8 block inactive, USP30 inh inactive, USP10 block inactive, USP17 inh inactive and USP28 block inactive.
Screening COc1ccc(Cn2cnc3c([nH]c4ccc(Br)cc43)c2=O)cc1 returned USP8 block inactive, USP30 inh inactive, USP10 block inactive, USP17 inh 61 and USP28 block inactive.
COc1ccc(-c2cc3c(=O)n(CC(=O)Nc4cc(F)ccc4C)ccn3n2)cc1 was read as USP8 block inactive, USP30 inh inactive, USP10 block inactive, USP17 inh inactive and USP28 block inactive.
Screening COc1ccc(OC)c(-c2cn3ccn(-c4ccc(F)c(Cl)c4)c(=O)c3n2)c1 returned USP8 block 94.2, USP30 inh inactive, USP10 block 30.5, USP17 inh 38.7 and USP28 block inactive.
`CCN(CC)c1ccc2nnc(CCC(=O)NCc3ccc(F)cc3)n2n1` gave USP8 block inactive, USP30 inh inactive, USP10 block inactive, USP17 inh inactive and USP28 block inactive.
Screening Cn1c(=O)c2c(ncn2CC(=O)OCC(=O)Nc2ccc3c(c2)CCC3)n(C)c1=O returned USP8 block inactive, USP30 inh inactive, USP10 block inactive, USP17 inh inactive and USP28 block inactive.
For CCn1c(COc2ccc(OC)cc2)nnc1SCc1ccccc1Cl the results were USP8 block inactive, USP30 inh 32.1, USP10 block inactive, USP17 inh inactive and USP28 block inactive.
`COc1ccc(/C=C/c2nc(-c3ccc4oc(C)nc4c3)no2)cc1` gave USP8 block 31.0, USP30 inh inactive, USP10 block inactive and USP28 block inactive.
CCn1c(COc2cccc(C(F)(F)F)c2)nnc1SCc1ccc(Cl)cc1 was read as USP8 block inactive, USP30 inh 58.1, USP10 block inactive, USP17 inh 36.2 and USP28 block 59.3.
For O=C(COc1ccc(Cl)cc1)Nc1ccc(-c2cn3cccnc3n2)cc1 the results were USP8 block 53.0, USP30 inh inactive, USP10 block inactive, USP17 inh 35.5 and USP28 block inactive.
`COc1ccc(C(=O)NCc2nnc(SCC(=O)Nc3ccc(C)c(Cl)c3)o2)cc1` gave USP8 block inactive, USP30 inh inactive, USP10 block inactive, USP17 inh inactive and USP28 block inactive.
CNC(=O)c1cc2c(nc1NC(C)C)CCN(c1ncc(F)cn1)CC2 was read as USP8 block inactive, USP30 inh inactive, USP10 block inactive, USP17 inh inactive and USP28 block inactive.
Screening CCn1c(NC(=O)c2cccnc2N2CCCC2)nc2ccccc21 returned USP8 block inactive, USP30 inh inactive, USP10 block inactive, USP17 inh inactive and USP28 block inactive.
`O=C(Nc1cccnc1)c1ccc(Oc2ccccc2)cc1` gave USP8 block inactive, USP30 inh inactive, USP10 block inactive, USP17 inh inactive and USP28 block 44.
Cc1nc(C)c(CC(=O)N2CCCC(c3ccc4cn[nH]c4n3)C2)s1 (centres undefined) was read as USP8 block inactive, USP30 inh inactive, USP10 block inactive, USP17 inh inactive and USP28 block inactive.
Screening Cc1ccccc1-c1nc(CN(C)S(=O)(=O)c2ccccc2)c(C)o1 returned USP8 block inactive, USP30 inh 56, USP10 block inactive, USP17 inh inactive and USP28 block inactive.
For OC1CCN(c2cc(-c3cccnc3)nc(-c3cccnc3)n2)CC1 the results were USP8 block inactive, USP30 inh inactive, USP10 block inactive, USP17 inh inactive and USP28 block inactive.
O=C(Nc1cnc(-c2cccc(Cl)c2)nc1)C1CCC1 was read as USP8 block 30, USP30 inh inactive, USP10 block inactive, USP17 inh inactive and USP28 block inactive.
`CNC(=O)c1cc2nc(N(C)C)n(-c3ccc(OC)cc3)c2s1` gave USP8 block 78.0, USP30 inh inactive, USP10 block inactive, USP17 inh 45.8 and USP28 block inactive.
Cc1ccc(NC(=O)CSc2nc(C)nc3c2oc2ccccc23)c(C)c1 was read as USP8 block inactive, USP30 inh 31.6, USP10 block inactive, USP17 inh inactive and USP28 block inactive.
CC1CCc2c(sc3nc(CCC(=O)NCc4ccc(Cl)cc4)[nH]c(=O)c23)C1 (centres undefined) was read as USP8 block inactive, USP30 inh inactive, USP10 block inactive, USP17 inh inactive and USP28 block inactive.
Screening CS(=O)(=O)N1CCCc2cc(C(=O)Nc3ccc4c(c3)OCO4)ccc21 returned USP8 block inactive, USP30 inh inactive, USP10 block inactive, USP17 inh inactive and USP28 block 85.
`COc1ccc2nc(SCC(=O)Nc3ccc(NC(C)=O)cc3)c(C)cc2c1` gave USP8 block 69, USP30 inh inactive, USP10 block inactive, USP17 inh 59 and USP28 block inactive.
`Cc1ccc2nc(Nc3nc(-c4cnc(N5CCCC5)nc4C)cc(=O)[nH]3)nc(C)c2c1` gave USP8 block inactive, USP30 inh inactive, USP10 block inactive, USP17 inh inactive and USP28 block inactive.
Screening COc1ccc2[nH]c3c(=O)n(Cc4cccnc4)cnc3c2c1 returned USP8 block inactive, USP30 inh inactive, USP10 block inactive, USP17 inh 45 and USP28 block inactive.
`Cc1ncc(-c2ccccn2)c(-c2ccc(CNC(=O)Cc3sc(C)nc3C)cc2)n1` gave USP8 block 36.4, USP30 inh inactive, USP10 block inactive, USP17 inh inactive and USP28 block inactive.
CC(=O)Nc1ccc(C2C3=C(CC(C)(C)CC3=O)Nc3onc(C)c32)cc1 (centres undefined) was read as USP8 block inactive, USP30 inh inactive, USP10 block inactive, USP17 inh inactive and USP28 block inactive.
`Cc1c(N2CCN(S(=O)(=O)c3ccc(F)c(F)c3)CC2)c(=O)n(C)c(=O)n1C` gave USP8 block inactive, USP30 inh 36.6, USP10 block inactive, USP17 inh 43.6 and USP28 block inactive.
Cc1ccc(NC(=O)CSc2nc3ncc(Br)cc3[nH]2)cc1C was read as USP8 block inactive, USP10 block inactive and USP17 inh 60.
